Screen size: about 31,000 sequences; about 1,400 (4.5%) were called active. This excerpt belongs to a sample that is enriched for actives. A number with no mark means an inactive call.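 The calls were made as follows: active = median seed-adjusted z-score above 1 or below -1; inactive = the rest.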

The assay can be described thus: Novel Modifiers of Survival Motor Neuron (SMN) Protein: Gene Identification via Genome-wide siRNA Screen. As to conditions: HEK293T SMN2-luciferase reporter, siRNA knockdown, 72 h; actives lie on both sides. An excerpt: Spinal muscular atrophy (SMA) is the most common neuromuscular autosomal recessive disorder and one of the leading genetic causes of infant death. SMA results from mutations inducing loss of function or deletion in the survival of motor neuron-1 gene (SMN1), leading to deficiency of the survival motor neuron (SMN) protein. Although a second nearly identical gene, SMN2, is retained in humans, its expression primarily produces an aberrantly spliced isoform that is largely unstable and quickly degraded. We performed a genome-wide RNAi screen using a cell-based reporter assay to identify genes and pathways that modulate SMN protein stability. The screen identified over 200 genes that led to the greatest increase or decrease in luciferase expression.
Using HEK293T cells stably expressing a luciferase reporter that combines the promoter and splicing based cassettes in tandem with the major portion of the native SMN2 cDNA with luciferase, we performed a genome-wide RNAi screen to identify modulators of SMN protein levels. Luciferase is expressed when full-length SMN protein is generated with luminescence signal proportional to SMN protein levels. Our luciferase-based reporter assay was used to screen Ambion Silencer Select Human Druggable Genome siRNA library (10418 genes, 3 unique siRNAs per gene) using lipid-based reverse transfection.
Briefly, 1 pmol of each siRNA was spotted to a well of a 384-well plate (Corning, Corning, NY) and 20 microL of serum-free DMEM containing […] of Lipofectamine RNAiMax (Life Technologies, Carlsbad, CA) was then added to each well. Transfected cells were maintained at 37 degrees C in 5% CO2 for 72 hours, 20 microL of ONE-Glo Reagent (Promega) was added to wells for luciferase quantification. Raw luminescence reads were normalized to Ambion(R) Silencer(R) Negative Control #2 siRNA, then log10 transformed. A robust statistical measure of median absolute deviation (MAD) to standardize siRNA activities from each screen. Common Seed Analysis was used to help prioritize clean hits as opposed to those appearing to arise from seed based off-target effects. Candidate modulators were defined as the genes having a MAD score greater than 1.0 or less than -1.0.
Turning to CCUUAGGAAUGAAAUCGCUTT against SIPA1L1, the median seed-adjusted z-score was 0.0925.

With GGAUUCAUGAGUCUAUAUATT against SLC25A27, the median seed-adjusted z-score is 0.0916. As to AGAUGUACAACGACCCAAATT against AGBL4, the median seed-adjusted z-score was 0.487.

CAACCAACCUGCAUCUAGATT against TRIM33: the median seed-adjusted z-score is 0.316. Regarding GAGGGUCUCUUCUUAAGUATT against CAD, the median seed-adjusted z-score is 2.37 (active). Regarding GUUCAUGCAUGGGUGGAAATT against CD200R2, the median seed-adjusted z-score was -0.772. For GCACCAAACUUAGCUACGATT against DIS3L2 the value was -0.265; for GGAUACCCAAUGCAAAUUATT against MMP16, 0.144; for CACUGUUUCUUCACCGGCATT against ZDHHC22, 0.00446. For GCAUGUAAUGAGUAUCACATT against MRS2 the value was 1.38 (active); for CUAUCAUAGUGACAAGCGATT against GJA5, 0.707. For GACAGUUUCCCUACAAGAATT against MAP2K7 the value was -0.772; for GCUCGGUGGAAAAACGUGATT against SCN3A, -0.0556; for GACGGAAAGACUUACGUUATT against EIF2AK2, 0.419. Regarding GGCUCUCGUAUGUAACGUATT against USP24, the median seed-adjusted z-score is 0.101. For CCGGCUUCCUCAUUACCUUTT against SLC2A14 the value was -1.09 (active); for UUUCCAAACAAGUACCUAATT against CKS2, 0.0907; for GCAUCAUCCAGAACACGGATT against ARHGEF18, 0.586. The figure for GUCUAAUGCACUUAGCUAATT against HEL308 is 0.229; for CCUCCUUGUUAGUGUCUUUTT against CLEC11A it is -1.1 (active); for CAAGAAUCUUAAGAUAGAATT against CD4 it is -0.566. For GAGUAUCCAUCGGUAUCUATT against ZBTB11 the value was -0.105. For the sequence CCACUAAACUGCGAGAGAATT against CEBPD, the median seed-adjusted z-score is -0.101.

On to CCUGCAAGCUGUCAACUUUTT against PRKACA, for which the median seed-adjusted z-score was -0.137. The figure for GCAUUAAUAACAUUACGUUTT against ZNF236 is 0.683; for GGAUUACGUAUCAGACAUATT against CNGA1 it is -1.08 (active); for CGAUGGGUCUGUGCACAAATT against TGM2 it is 0.413. For GGCGAACUGUUUUAGAAGATT against CCNB2 the value was 0.0328; for GGAUUGAGGUGGAGAUGGATT against MCM5, 0.126; for GCAACAGCAUUAUGACCCATT against COL10A1, -0.0291.

Turning to CCGUCAUGGUUGAUGGAGATT against SEMA4D, the median seed-adjusted z-score was 0.309. The figure for AGCUACUAGUGGAGCAGAATT against BAT1 is -1.49 (active); for GGACGACUCUGAUCUGGAUTT against DYNC1I1 it is -0.716; for CGACGAUUCGUGCUUAAUATT against MYO5C it is 0. As to AAGACUCACUUGUUCAACATT against ZNF772, the median seed-adjusted z-score is 0.817. For AGUCCUCGGUGAUGCGUGATT against LMNB2 the value was -0.15; for GGGUCAUCUAUAUCCGCAATT against GPR132, 0. For the sequence CUCUCUUCGUAGAUCAAGATT against SFRS7, the median seed-adjusted z-score was 0.44. Consider GGACGACUUCUUUAAGUCATT against PGD, for which the median seed-adjusted z-score was -1.55 (active). The figure for AGUGGACAACAGAACAAUATT against SNRPG is -3.09 (active).

For the sequence GCAACCACCAAGAGUUUGATT against KCNS1, the median seed-adjusted z-score was -0.167.

On to UCGAGGAAAUGAUCCGGGATT against GALE, for which the median seed-adjusted z-score is -0.153. Turning to CAGUGUAUCUUCAUAAGAUTT against TAF1L, the median seed-adjusted z-score was 0.289. As for GGCUAACAUUAGAACACUUTT against MED6, the median seed-adjusted z-score was -2.15 (active).

In the case of GCACUCCCAAGAUUGAUAATT against RBPJ, the median seed-adjusted z-score was -0.452.

Take GGUGGUAUCUGUUUCCGUATT against PCAF: the median seed-adjusted z-score was -0.00665. On to AAAGAAUGCGUGCUUUUAATT against RABGGTA, for which the median seed-adjusted z-score is -0.0601. Regarding CCCACACUCUAGACUGAAATT against MEF2D, the median seed-adjusted z-score is 0.0021. For the sequence CCUCGAGACUAUACGGUUATT against MED26, the median seed-adjusted z-score was -1.86 (active). The figure for CUUUUGACGUGAACGAUGATT against ORM1 is 0.206; for CUCCUACAGUGCUAUCAGATT against ENPP2 it is -0.305. Take GAAUUUGUAUGAGAGCAUUTT against CYTH3: the median seed-adjusted z-score was 0.196. For GCUAUAUCAGGAUGAGAUATT against ATG5 the value was -0.0597; for CGUGUUUAUAAUUACCGAATT against MED14, -3.22 (active); for GGAUGAUAUUCUAUCCUUUTT against IPO13, 0.612. Take GCACGUACCGCUUCGAAAATT against SLC4A10: the median seed-adjusted z-score was 0.026. As for CCACGUUCACCAAGAUCUUTT against RBM38, the median seed-adjusted z-score was 0.0358. The figure for GGCUUCAGGUUAUAGUCAATT against OTX2 is -0.00351. Turning to GAGUCAAAUUUGUGAAGAATT against GLO1, the median seed-adjusted z-score is -0.0827.

As to GUCUGUCAAUGUACCUUCUTT against 3-Mar, the median seed-adjusted z-score was 0.069. The figure for GAUAGGAUGUGACAAUGAATT against ING2 is 0.126; for CGGUAUCACCGUUGAUGAATT against ARID1A it is -1.14 (active). The figure for GGACCUUUUUGUUAAGUCATT against RASD1 is 0.674; for GGGCGAGUAUGACCGAUCATT against CTRL it is 0.0758; for CAAUCUACCUAAUCAAGCUTT against ROD1 it is 0.42. GCUGUGAGAUUUACUCUGATT against ALAS1: the median seed-adjusted z-score is -1.15 (active). For the sequence GGUGCAAGAGAGUCCGUUUTT against D2HGDH, the median seed-adjusted z-score was -0.637. Regarding GAAGAGUUACUACAGUAAATT against MYT1, the median seed-adjusted z-score is -0.292. For the sequence GGCUGUCCUUAGUACCAGATT against CFTR, the median seed-adjusted z-score is -1.23 (active).

Turning to UCAUGUGCCUGGAAAUUAATT against AIRE, the median seed-adjusted z-score is 0.308. For GUAUUAUUUUCGUACACGATT against RABL3 the value was 0.843; for GGAUCUGACAGUUCCAGAATT against CLDN20, -0.00173. The figure for CCCACUAAAUUUUCGGAAATT against ATAD2 is -0.246; for CGAACCAUUUCAUCACGUATT against MARS2 it is -0.00523; for GUUCUUGUCUAAGACAUGATT against ZNF799 it is -1.02 (active). The figure for GCACGAAAAUCCCGACAUATT against DDX54 is 0; for GAAUGUGACAAUACAUUUATT against ZNF431 it is 0.00537; for CCAUAGAAUUCAAAAUCCUTT against BCL2L14 it is -0.859.

Take GUGAGAACUUUGACGAUUATT against PMP2: the median seed-adjusted z-score is 0.00618. Turning to GGAUGGUAGUGUCUGACUUTT against MGLL, the median seed-adjusted z-score was 0.288. On to CUUCCAUGCCUUUGACCUATT against CDCP2, for which the median seed-adjusted z-score is 0.0708. The figure for UAAUAAAGCGGAUUCUAGATT against THAP7 is -0.0317; for GAACUGCAAAGACCUGUUUTT against SSU72 it is -1.64 (active); for UCGUGGUUGUUAAUUUGAATT against CSNK1E it is -0.796. For GAAACAAACUUAUAGUGAUTT against WBP5 the value was 0.452; for GGAUAGCUAAAGAAAUUCATT against IMPA1, -0.295. With GCUGCUAUCAGUGAACGGATT against LIN7A, the median seed-adjusted z-score is -1.39 (active).

In the case of CUGGCUACGUGAAUGUGCATT against ZDHHC12, the median seed-adjusted z-score was -0.0312. The figure for GGCUUUUUGCUACAGAUGATT against OSGEP is 0.0178; for CAGUGAAGAUAAAAUUCAATT against CRIP3 it is 1.7 (active); for GAGCGGACAUGAUAAGCAUTT against CD302 it is 0.0818. For CAAAUCCUGUCUAACAAAATT against MYH7 the value was 0.659; for CACCCACCGCCACAAUAAATT against BSG, 0.211; for GGAUAGUUACUGACCGGGATT against NCL, 1.33 (active). For GGCAAGAUCUGUACCGUGATT against HPN the value was -0.0237; for CCAGCGCAACAAAGGAAAATT against HMX1, 1.3 (active); for UCACUGUCCCAGACACCAATT against EPO, 0.148. Consider GGAUUAUUCCUACCUAAUUTT against CDYL2, for which the median seed-adjusted z-score is -0.379. The figure for GGAAGCGAAUACUACUAUUTT against ST6GALNAC3 is -0.205. With CCUGUACGAUGAGAUAGAATT against CYFIP2, the median seed-adjusted z-score is -0.322. The figure for GGUUAACCCAGAACGUAAATT against TCP1 is -1.02 (active); for CGUGCGGACAAUAAGCAAATT against MYO1C it is 0.566; for GGACAAAGUCCUAAAGAAATT against MGC21874 it is -0.354. On to CCAUGUUCAUCAAAACUCUTT against ARHGAP1, for which the median seed-adjusted z-score is -1.14 (active). The figure for GGAGCGGUUCAGAUCAAUATT against RAB39 is -0.408; for CCAGUUCGCUAUCACCAAATT against MATN1 it is -0.271; for CUUCCAAUGUUAAUGGACATT against VHLL it is -0.0852.

Regarding AGAAUGUCUUGAUUGUGGATT against HPRT1, the median seed-adjusted z-score is -0.0463. Turning to GAACUGACAAGCUUAGUAATT against SAP18, the median seed-adjusted z-score is 2.14 (active).

The record behind these values is PubChem BioAssay AID1347426 (Functional Genomics Laboratory (NCATS/FGL), 2020).
